# Test results from PubChem BioAssay (NCATS).
# Inconclusive results are not listed. A call without a number means that no potency is given here. Values without a mark were called inactive. Activity calls are given as the source filed them. Calls come from the whole dose curve; as a rule, active = well fitted inhibition curve with a large enough effect; inconclusive = small, poorly fitted or top-dose-only effect; inactive = no such curve, though single readings can be large or run the other way. *1 amine or outer side, *2 acyl side, *3 side chain or, on linkers, in order; H or OH if unused. Where a SMILES comes first, the peptide text is derived from it. Bridges are numbered along the chain shown (N, C = ends). X6 = O=C(CCC[*:2])[*:1]
# Tests used:
# [1] = system: Zika virus NS2B-NS3 protease (unlinked complex); assay: Primary screen GU Rhodamine qHTS for Zika virus inhibitors: Unlinked NS2B-NS3 protease assay (AID 1347159); note: nearly all actives have a fitted effect of over 60% in size
# In short: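 Noncovalent NS2B hydrophilic domain–NS3 protease domain complex (25 nM) preincubated 15 min at room temperature with compounds (up to 114 microM) in 10 mM Tris-HCl pH 8.0, 0.01% Tween 20; 1.5 microM Rhodamine110 substrate added, fluorescence change over 15 min fitted to Hill equation.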
# [2] = system: Zika virus NS2B-NS3 protease (linked construct); assay: Primary screen NINDS Rhodamine qHTS for Zika virus inhibitors (AID 1347160); note: nearly all actives have a fitted effect of over 55% in size
# In short: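 Purified linked NS2B-NS3 protease (NS2B hydrophilic domain joined to NS3 protease by flexible linker), 25 nM in 10 mM Tris-HCl pH 8.0, 0.01% Tween 20. Compounds titrated, 15 min preincubation at room temperature; 1.5 microM Rhodamine110 substrate, FITC fluorescence change over 15 min.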
# Potency is the fitted concentration of half-maximal effect.
Structure (SMILES),Potency [1],Potency [2],"activity change, negative = inhibition [1]","activity change, negative = inhibition [2]"
CC(CO[C@@H]1O[C@H](COC(=O)/C=C/c2ccc(O)c(O)c2)[C@@H](O)[C@H](O)[C@H]1O)C1(O)COC(=O)C1 (stereo partly specified),inactive,inactive,–,–
O=C(C1CC1)N1CC[C@@H](Cc2n[nH]c(=O)n2-c2ccc(-c3ccc4occc4c3)cc2)C1,inactive,inactive,–,–
COCCN(C)Cc1ccc2nc3sc(C(=O)N(C)C4CCCCC4)cn3c2c1,inactive,inactive,–,–
O=c1c2cccnc2n(-c2cccc([N+](=O)[O-])c2)c(=O)n1Cc1ccncc1,inactive,inactive,–,–
CC1CC(=O)C2=C(O1)OC1(C)CCC3C(C)(C)C=CC(=O)C3(C)C1C2 (stereo unspecified),28.2 µM (active),12.6 µM (active),–,–
C=C(C)C(=O)O[C@H]1C[C@@](C)(OC(C)=O)[C@@]2(O)CC[C@@](C)(O)[C@H](OC(C)=O)[C@@]23OC(=O)C(COC)=C13,inactive,inactive,–,–
COc1ccc2c3c1O[C@H]1C[C@@H](O)C=C[C@@]31CCN(C)C2,inactive,inactive,–,–
CCC[C@@H]1C[C@@H](C(=O)N[C@H](C(C)Cl)[C@H]2O[C@H](SC)[C@H](O)[C@@H](O)[C@H]2O)N(C)C1 (stereo partly specified),inactive,inactive,–,–
CCOC(=O)c1ccnc(CNCC(=O)N(CC)CCN(C)C)c1,inactive,inactive,–,–
C=C1[C@H]2CC[C@]3(O)[C@@](CC[C@@H]4[C@](C)(C(=O)O)CCC[C@]43C)(C2)[C@H]1OC(=O)/C(C)=C\C,inactive,inactive,–,–
O=C(/C=C/c1ccc(O)cc1)O[C@H]1[C@@H]2C=CO[C@@H](O[C@@H]3O[C@H](CO)[C@@H](O)[C@H](O)[C@H]3O)[C@@H]2[C@@]2(CO)O[C@@H]12,inactive,inactive,–,–
CC[C@H](C)[C@@H]1NC(=O)[C@H](Cc2ccc(OC)cc2)NC(=O)CCCSC[C@@H](C(=O)N2CCC[C@H]2C(=O)N[C@@H](CC(C)C)C(=O)NCC(N)=O)NC(=O)[C@H](CC(N)=O)NC(=O)[C@H](CCC(N)=O)NC1=O (Y(Me)IQNCPLG-NH2; linker N-5 via X6),inactive,inactive,–,–
O=C(CCCCc1ccc2ccccc2c1)C(F)(F)F,inactive,inactive,–,–
COc1cc(COC2OC(CO)C(O)C(O)C2O)cc(OC)c1O (stereo unspecified),inactive,inactive,–,–
CN[C@@H]1[C@@H](O)[C@@H](O[C@@H]2[C@@H](O)[C@H](O[C@H]3O[C@H](CN)[C@@H](O)[C@H](O)[C@H]3O)[C@@H](N)C[C@H]2NC(=O)[C@@H](O)CN)OC[C@]1(C)O,inactive,inactive,–,–
COc1ccc(C2=CC(=O)OC2Cc2ccc(O)cc2)c(O)c1 (stereo unspecified),inactive,inactive,–,–
COC1=CC(=O)O[C@@H](CCc2ccccc2)[C@@H]1O,inactive,inactive,–,–
C[C@@H]1C[C@H](O[C@@H]2O[C@H](CO[C@@H]3OC[C@](O)(CO)[C@H]3O)[C@@H](O)[C@H](O)[C@H]2O)CC(C)(C)[C@H]1/C=C/[C@@H](C)O,inactive,inactive,–,–
C=C1C(OC(C)=O)C(=O)C2C(C)(C)C(OC(C)=O)CCC2(C)C1CC(OC(C)=O)/C(C)=C/COC(C)=O (stereo unspecified),inactive,inactive,–,–
CC1CC(O)CC(C)(C)C1(O)CCO (stereo unspecified),inactive,inactive,–,–
CCOC(=O)[C@H]1O[C@@H]1C(=O)N[C@@H](CC(C)C)C(=O)NCCC(C)C,inactive,inactive,–,–

Structure (SMILES),Potency [1],Potency [2],"activity change, negative = inhibition [1]","activity change, negative = inhibition [2]"
COC(=O)C[C@@H]1C(C(=O)O)=CO[C@@H](O[C@@H]2O[C@H](CO)[C@@H](O)[C@H](O)[C@H]2O)/C1=C\COC(=O)/C=C\c1ccccc1,inactive,inactive,–,–
O=C(/C=C/c1ccccc1)OCC1=CC[C@@H]2C(C(=O)O)=CO[C@@H](O[C@@H]3O[C@H](CO)[C@@H](O)[C@H](O)[C@H]3O)[C@H]12,inactive,inactive,–,–
C=C1CCC2(OC1)OC1CC3C4CC=C5CC(O)CC(O[C@@H]6OC[C@@H](O)[C@H](O)[C@H]6O)C5(C)C4CCC3(C)C1(O)C2C (stereo partly specified),inactive,inactive,–,–
C=CC(C)(O)CO[C@@H]1O[C@H](CO)[C@@H](O)[C@H](O)[C@H]1O (stereo partly specified),inactive,inactive,–,–
Cc1cccc(-c2[nH]c(CNc3ccccc3F)nc2-c2ccc3ncnn3c2)n1,inactive,inactive,–,–
C=CCc1ccc(O[C@@H]2O[C@H](CO)[C@@H](O)[C@H](O)[C@H]2O)c(OC)c1,12.6 µM (active),inactive,–,–
COc1ccc(/C=C/C(=O)O[C@@H]2[C@@H](OC(C)=O)[C@@H](OC(C)=O)[C@H](O[C@H]3[C@@H]4C=CO[C@@H](O[C@@H]5O[C@H](CO)[C@@H](O)[C@H](O)[C@H]5O)[C@@H]4[C@@]4(CO)O[C@@H]34)O[C@H]2C)cc1O,inactive,inactive,–,–
O=C(O)c1n[nH]c2c1C[C@H]1C[C@@H]21,inactive,inactive,–,–
C=C[C@H]1[C@H](O[C@@H]2O[C@H](CO[C@@H]3OC[C@](O)(CO)[C@H]3O)[C@@H](O)[C@H](O)[C@H]2O)OC=C2C(=O)OCC[C@H]21,inactive,inactive,–,–
O=C(/C=C/c1ccc(O)cc1)OC[C@]12O[C@H]1[C@@H](O)[C@@H]1C=CO[C@@H](O[C@@H]3O[C@H](CO)[C@@H](O)[C@H](O)[C@H]3O)[C@@H]12,inactive,inactive,–,–
c1ccc(Cc2ncc3c(n2)CCNCC3)cc1,inactive,inactive,–,–
CC1=CC(=O)C[C@H]2[C@@H]1CC[C@@H](C)[C@]21CO[C@H](c2ccoc2)C1=O,inactive,inactive,–,–
O=C(COc1ccc(Cl)cc1)NC1CCC(NC(=O)COc2ccc(Cl)cc2)CC1 (stereo unspecified),inactive,inactive,–,–
CC1CCC2(C(=O)OC3OC(CO)C(O)C(O)C3O)CCC3(C)C(=CCC4C5(C)CC(O)C(O)C(C)(C(=O)O)C5CCC43C)C2C1(C)O (stereo unspecified),inactive,inactive,–,–
CC(=O)N1CCN(NC(=O)c2ccc(F)cc2)CC1,inactive,inactive,–,–
O=S(=O)(Nc1ccc(C(O)(C(F)(F)F)C(F)(F)F)cc1)c1cccs1,inactive,inactive,–,–
CC1(C)C[C@H]2C3=CCC4[C@@]5(C)CC[C@H](O[C@H]6O[C@H](C(=O)O)[C@@H](O)[C@H](O)[C@H]6O[C@H]6O[C@H](CO)[C@@H](O)[C@H](O)[C@H]6O[C@@H]6O[C@H](CO)[C@@H](O)[C@H](O)[C@H]6O)[C@](C)(CO)C5CC[C@@]4(C)[C@]3(C)CC[C@@]2(C)[C@H](O[C@@H]2OC[C@H](O)[C@H](OC3O[C@H](CO)[C@@H](O)[C@H](O)[C@H]3O)[C@H]2O)[C@@H]1O (stereo partly specified),–,–,6.08% [at 19.1 µM],-4.25% [at 10.7 µM]
CC1(C)CC[C@]2(C(=O)O)CC[C@]3(C)C(=CCC4[C@@]5(C)C[C@H](O)[C@H](O[C@@H]6OC[C@H](O)[C@H](O)[C@H]6O)[C@@](C)(CO)C5CC[C@]43C)[C@@H]2C1 (stereo partly specified),inactive,inactive,–,–
O=C(c1ccc(F)cc1)C1CCN(CCn2c(=O)nc3n(c2=O)CCCC3)CC1,inactive,inactive,–,–
OC[C@H]1O[C@@H](Oc2ccc3c(c2)OC[C@H]2c4cc5c(cc4O[C@@H]32)OCO5)[C@H](O)[C@@H](O)[C@@H]1O,inactive,inactive,–,–
CNC(=O)c1ccc2cc([C@@]3(O)CCn4cncc43)ccc2c1,inactive,inactive,–,–

Structure (SMILES),Potency [1],Potency [2],"activity change, negative = inhibition [1]","activity change, negative = inhibition [2]"
C=C1CC/C=C(/CO)C(=O)C[C@@H]2[C@@H]1CC2(C)C,inactive,inactive,–,–
COc1cc(/C=C/CO)ccc1O[C@@H]1O[C@H](CO)[C@@H](O)[C@H](O)[C@H]1O,inactive,inactive,–,–
CCN(c1cc(C#CCN2CCOCC2)cc(C(=O)NCc2c(C)cc(C)[nH]c2=O)c1C)C1CCC(N(C)CCOC)CC1 (stereo unspecified),inactive,inactive,–,–
Cc1coc2c1CC1OC1(C)CCC1OC1(C)C2 (stereo unspecified),inactive,inactive,–,–
C=C1CC23CC1(O)CCC2C1=CC2OC(=O)C(C)(C2O)C1C3C(=O)O (stereo unspecified),inactive,inactive,–,–
C[C@]1(OC(=O)/C=C/c2ccccc2)C[C@H](O)[C@]2(O)C=CO[C@@H](O[C@@H]3O[C@H](CO)[C@@H](O)[C@H](O)[C@H]3O)C12 (stereo partly specified),inactive,inactive,–,–
CC1(C)C(O)CCC2(C)C1C(O)C=C1COC(=O)C12O (stereo unspecified),inactive,inactive,–,–
CC1CCC2C(C)(C)C(O)CCC2(C)C12Cc1c(O)cc3c(c1O2)CN(C(CCC(N)=O)C(=O)O)C3=O (stereo unspecified),inactive,inactive,–,–
COc1ccc2c(c1)O[C@H](O[C@@H]1O[C@H](CO)[C@@H](O)[C@H](O)[C@H]1O)C(=O)N2,inactive,inactive,–,–
Clc1ccc(CN[C@H]2CCN(c3ncc(Br)cn3)C2)c(Cl)c1,inactive,inactive,–,–
C[C@@H]1C(=O)O[C@H]2CC34[C@H]5C[C@@H](C(C)(C)C)C36[C@@H](OC(=O)[C@@H]6O)O[C@@]4(C(=O)O5)[C@]21O (stereo partly specified),inactive,inactive,–,–
Nc1c(Br)cc(Br)cc1CNC1CCC(O)CC1 (stereo unspecified),inactive,inactive,–,–
CCOc1ccc(C(Nc2ccccn2)c2ccc3ccc(C)nc3c2O)cc1C (stereo unspecified),inactive,inactive,–,–
COc1cc2c(cc1OC)CN(C(=O)[C@@H](NCc1ccncc1)C(C)(C)C)CC2,inactive,inactive,–,–
Cn1ccnc1CCOC(c1cc2nccc(C(=O)O)c2[nH]1)c1ccccc1Cl (stereo unspecified),inactive,inactive,–,–
COc1ncc(-c2ccc3c(Nc4cc(Oc5cc(F)cc(F)c5)cc(C(=O)O)c4)c(S(=O)(=O)NC4CC4)cnc3c2)c(OC)n1,8.91 µM (active),14.1 µM (active),–,–
CC/C=C/CC1=C(CCCCCCCC(=O)O)CCC1=O,inactive,inactive,–,–
CC(C)C1=CC2=CCC3[C@](C)(CCC[C@@]3(C)C(=O)O)C2CC1O (stereo partly specified),inactive,inactive,–,–
CC1(C)CCCC2(C)C3=C(C(=O)OC3O)C(O)CC12 (stereo unspecified),inactive,inactive,–,–
OC[C@H]1O[C@@H](n2cnc3c(NCc4ccc(O)cc4)ncnc32)[C@H](O)[C@@H]1O,inactive,inactive,–,–
C[C@H](NCc1ccc(OCc2ccccc2F)cc1)C(N)=O,inactive,inactive,–,–
